# Measured values taken from the supplement of paper PMC12494721.
# Counter-ions that a name gives are not always drawn. Values without a mark were called inactive.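 How the source made its calls: for the amine columns active = adjusted P below 0.05 in both replicates with a change the same way and a mean fold change under 0.8 or over 1.25; inactive = the rest.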
# System: Klebsiella aerogenes DSM 30053
# Experiment: fold change of Histamine concentration vs plate DMSO controls (fold change (ratio)); higher = more amine produced, active = hit call of the paper (significant change in both replicates, either direction)
# Conditions: incubation time: 27 h, anaerobic, 37 °C
# Method in brief: (§1)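 Amine values are fold changes relative to DMSO-only wells on the same plate. They derive from 27 h, 37 °C anaerobic mGAM cultures of four gut bacterial strains in 80 µL wells, dosed at 20 µM final, or 50 µM final for sweeteners. Extraction of the whole culture, LC–triple-quadrupole MS in dynamic MRM mode, external calibration curves and within-batch drift correction were used, with 2 biological replicates averaged.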
row,SMILES,fold change of Histamine concentration
1,COc1nc(N)nc2c1ncn2[C@@H]1O[C@H](CO)[C@@H](O)[C@@H]1O [Nelarabine] (20 µM),1.08
2,O=C(NCc1ncc(C(F)(F)F)cc1Cl)c1c(Cl)cccc1Cl (20 µM),1.01
3,CCc1oc2ccccc2c1C(=O)c1cc(Br)c(O)c(Br)c1 [Benzbromarone] (20 µM),0.958
4,Nc1nc(=O)[nH]cc1F [Flucytosine] (20 µM),1.07
5,CC[N+](CC)(CC)CCOc1cccc(OCC[N+](CC)(CC)CC)c1OCC[N+](CC)(CC)CC [Gallamine triethiodide] (20 µM),0.862
6,COc1cc(C)nc(-n2nc(C)cc2OC)n1 [Epirizole] (20 µM),1.02
7,COc1ccccc1O [Guaiacol] (20 µM),0.966
8,COc1cccc2c1C(=O)c1c(O)c3c(c(O)c1C2=O)C[C@@](O)(C(=O)CO)C[C@@H]3O[C@H]1C[C@H](N)[C@@H](O)[C@H](C)O1 [Epirubicin hydrochloride] (20 µM),1.01
9,Cc1onc(-c2ccccc2)c1C(=O)N[C@@H]1C(=O)N2[C@@H]1SC(C)(C)[C@@H]2C(=O)O [Oxacillin sodium] (20 µM),0.996
10,CCCOc1cc(N)ccc1C(=O)OCCN(CC)CC [Propoxycaine hydrochloride] (20 µM),0.991
11,OC[C@H]1O[C@H](O[C@H]2O[C@H](CO)[C@@H](O)[C@H](O)[C@H]2O)[C@H](O)[C@@H](O)[C@@H]1O [Trehalose] (50 µM),0.94
12,CN1[C@@H]2CC[C@H]1C[C@@H](OC(c1ccccc1)c1ccccc1)C2 [Benztropine mesylate] (20 µM),1.09
13,C[C@H](CCC(=O)O)[C@H]1CC[C@H]2[C@@H]3CC[C@@H]4C[C@H](O)CC[C@]4(C)[C@H]3CC[C@]12C [Lithocholic acid] (20 µM),0.9
14,CN(C)CCC=C1c2ccccc2COc2ccccc21 [Doxepin hydrochloride] (20 µM),0.999
15,NC[C@H]1O[C@H](O[C@H]2[C@H](O)[C@@H](O[C@H]3O[C@H](CO)[C@@H](O)[C@H](N)[C@H]3O)[C@H](N)C[C@@H]2N)[C@H](N)C[C@@H]1O [Tobramycin] (20 µM),0.65 (active)
16,CC(=O)Oc1cccc2c1C(=O)c1c(OC(C)=O)cc(C(=O)O)cc1C2=O [Diacerein] (20 µM),0.952
17,CCCCc1ncc(/C=C(\Cc2cccs2)C(=O)O)n1Cc1ccc(C(=O)O)cc1 [Eprosartan mesylate] (20 µM),0.882
18,CCCc1nc2c(C)cc(-c3nc4ccccc4n3C)cc2n1Cc1ccc(-c2ccccc2C(=O)O)cc1 [Telmisartan] (20 µM),1.02
19,CNC(C)CCC=C(C)C (stereo unspecified) [Isometheptene mucate] (20 µM),1.09
20,O=C1CCC(N2C(=O)c3ccccc3C2=O)C(=O)N1 (stereo unspecified) [Thalidomide] (20 µM),1
21,CCN(CC)C(=O)N1CCN(C)CC1 [Diethylcarbamazine citrate] (20 µM),0.954
22,CCCCCCCN(CC)CCCC(O)c1ccc(NS(C)(=O)=O)cc1 (stereo unspecified) [Ibutilide fumarate] (20 µM),0.925
23,CCN(CCCCOC(=O)c1ccc(OC)c(OC)c1)C(C)Cc1ccc(OC)cc1 (stereo unspecified) [Mebeverine hydrochloride] (20 µM),0.903
24,N=C(N=C(N)N)N1CCOCC1 [Moroxidine hydrochloride] (20 µM),1.11
25,O=c1[nH]c(=O)n([C@H]2C[C@H](O)[C@@H](CO)O2)cc1I [Idoxuridine] (20 µM),1.03
26,Cc1cc(C2CCCCC2)n(O)c(=O)c1 [Ciclopirox ethanolamine] (20 µM),0.978
27,CC[N+](C)(C)Cc1ccccc1Br [Bretylium tosylate] (20 µM),0.853

# System: Clostridium sporogenes DSM 1664
# Experiment: fold change of Tryptamine concentration vs plate DMSO controls (fold change (ratio)); higher = more amine produced, active = hit call of the paper (significant change in both replicates, either direction)
# Conditions: incubation time: 27 h, anaerobic, 37 °C
# Method in brief: as §1
row,SMILES,fold change of Tryptamine concentration
1,CC1CC(OC(=O)C(O)c2ccccc2)CC(C)(C)C1 (stereo unspecified) [Cyclandelate] (20 µM),1.04
2,COc1ccc(C(=O)CC(=O)c2ccc(C(C)(C)C)cc2)cc1 [Avobenzone] (20 µM),0.932
3,Cc1nc2ccccc2n1Cc1ccc(Cl)cc1 [Chlormidazole] (20 µM),1
4,Cn1nnnc1SCC1=C(C(=O)O)N2C(=O)[C@@H](NC(=O)[C@H](O)c3ccccc3)[C@H]2SC1 [Cefamandole sodium salt] (20 µM),0.0204 (active)
5,CCN1CCC[C@H]1CNC(=O)c1c(O)c(Cl)cc(Cl)c1OC [Raclopride] (20 µM),1.06
6,O=c1oc2ccccc2c(O)c1Cc1c(O)c2ccccc2oc1=O [Dicumarol] (20 µM),0.989
7,S=C([S-])NCCNC(=S)[S-].S=C([S-])NCCNC(=S)[S-].[Mn+2].[Zn+2] (20 µM),1.14
8,CC(NCCC(c1ccccc1)c1ccccc1)c1ccccc1 (stereo unspecified) [Fendiline hydrochloride] (20 µM),0.941
9,Nc1ccc(S(=O)(=O)Nc2nccs2)cc1 [Sulfathiazole] (20 µM),0.968
10,CC(=O)/N=c1/sc(S(N)(=O)=O)nn1C [Methazolamide] (20 µM),1.02
11,Oc1ccccc1O [Catechol] (20 µM),0.972
12,COc1cc(C(=O)NS(=O)(=O)c2ccccc2C)ccc1Cc1cn(C)c2ccc(NC(=O)OC3CCCC3)cc12 [Zafirlukast] (20 µM),0.371 (active)
13,COc1nc(N)nc2c1ncn2[C@@H]1O[C@H](CO)[C@@H](O)[C@@H]1O [Nelarabine] (20 µM),0.945
14,O=C(NCc1ncc(C(F)(F)F)cc1Cl)c1c(Cl)cccc1Cl (20 µM),0.989
15,CCc1oc2ccccc2c1C(=O)c1cc(Br)c(O)c(Br)c1 [Benzbromarone] (20 µM),0.706 (active)
16,Nc1nc(=O)[nH]cc1F [Flucytosine] (20 µM),0.924
17,CC[N+](CC)(CC)CCOc1cccc(OCC[N+](CC)(CC)CC)c1OCC[N+](CC)(CC)CC [Gallamine triethiodide] (20 µM),1.12
18,COc1cc(C)nc(-n2nc(C)cc2OC)n1 [Epirizole] (20 µM),1.04
19,COc1ccccc1O [Guaiacol] (20 µM),1.03
20,COc1cccc2c1C(=O)c1c(O)c3c(c(O)c1C2=O)C[C@@](O)(C(=O)CO)C[C@@H]3O[C@H]1C[C@H](N)[C@@H](O)[C@H](C)O1 [Epirubicin hydrochloride] (20 µM),0.953

row,SMILES,fold change of Tryptamine concentration
1,Cc1onc(-c2ccccc2)c1C(=O)N[C@@H]1C(=O)N2[C@@H]1SC(C)(C)[C@@H]2C(=O)O [Oxacillin sodium] (20 µM),0.0257 (active)
2,CCCOc1cc(N)ccc1C(=O)OCCN(CC)CC [Propoxycaine hydrochloride] (20 µM),1.02
3,OC[C@H]1O[C@H](O[C@H]2O[C@H](CO)[C@@H](O)[C@H](O)[C@H]2O)[C@H](O)[C@@H](O)[C@@H]1O [Trehalose] (50 µM),1.16
4,CN1[C@@H]2CC[C@H]1C[C@@H](OC(c1ccccc1)c1ccccc1)C2 [Benztropine mesylate] (20 µM),1.03
5,C[C@H](CCC(=O)O)[C@H]1CC[C@H]2[C@@H]3CC[C@@H]4C[C@H](O)CC[C@]4(C)[C@H]3CC[C@]12C [Lithocholic acid] (20 µM),1.03
6,CN(C)CCC=C1c2ccccc2COc2ccccc21 [Doxepin hydrochloride] (20 µM),0.959
7,NC[C@H]1O[C@H](O[C@H]2[C@H](O)[C@@H](O[C@H]3O[C@H](CO)[C@@H](O)[C@H](N)[C@H]3O)[C@H](N)C[C@@H]2N)[C@H](N)C[C@@H]1O [Tobramycin] (20 µM),1.13
8,CC(=O)Oc1cccc2c1C(=O)c1c(OC(C)=O)cc(C(=O)O)cc1C2=O [Diacerein] (20 µM),1.02
9,CCCCc1ncc(/C=C(\Cc2cccs2)C(=O)O)n1Cc1ccc(C(=O)O)cc1 [Eprosartan mesylate] (20 µM),1.08
10,CCCc1nc2c(C)cc(-c3nc4ccccc4n3C)cc2n1Cc1ccc(-c2ccccc2C(=O)O)cc1 [Telmisartan] (20 µM),0.911
11,CNC(C)CCC=C(C)C (stereo unspecified) [Isometheptene mucate] (20 µM),0.944
12,O=C1CCC(N2C(=O)c3ccccc3C2=O)C(=O)N1 (stereo unspecified) [Thalidomide] (20 µM),1
13,CCN(CC)C(=O)N1CCN(C)CC1 [Diethylcarbamazine citrate] (20 µM),1.03
14,CCCCCCCN(CC)CCCC(O)c1ccc(NS(C)(=O)=O)cc1 (stereo unspecified) [Ibutilide fumarate] (20 µM),0.904
15,CCN(CCCCOC(=O)c1ccc(OC)c(OC)c1)C(C)Cc1ccc(OC)cc1 (stereo unspecified) [Mebeverine hydrochloride] (20 µM),1.01
16,N=C(N=C(N)N)N1CCOCC1 [Moroxidine hydrochloride] (20 µM),0.987
17,O=c1[nH]c(=O)n([C@H]2C[C@H](O)[C@@H](CO)O2)cc1I [Idoxuridine] (20 µM),1.25 (active)
18,Cc1cc(C2CCCCC2)n(O)c(=O)c1 [Ciclopirox ethanolamine] (20 µM),1.04
19,CC[N+](C)(C)Cc1ccccc1Br [Bretylium tosylate] (20 µM),0.973
